HCMV inh – inhibitors of human cytomegalovirus; HFF cells, HCMV-luciferase reporter, 72 h; stronger effect = lower value; activity change, negative = inhibition, % at 57.5 µM; 410,000 compounds, 4.5% hits; AID 1259415; in the data active = activity change below about -60%; inconclusive = no clear call, values can overlap the other calls; inactive = above about -39%
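Compounds were evaluated in HFFs infected with an HCMV luciferase reporter virus (MOI 1 PFU/cell). Luciferase in lysates collected 72 h post infection served as the replication measure.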
Sm TGR inh – S. mansoni TGR enzyme inhibition. 360,000 compounds, 3% hits. purified TGR, DTNB reduction, TNB absorbance 405 nm. Potency, µM (doses to about 114 µM), for inactives: at the top dose activity change, negative = inhibition, usual class: inhibitors. Q962Y6; note: potency is the fitted concentration of half-maximal effect; nearly all actives have a fitted effect of over 60% in size
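Kinetic colorimetric format: TGR-catalysed, NADPH-driven DTNB reduction monitored via TNB absorbance. Enzyme dispensed at 20 nM; compound exposure 15 min at room temperature before reaction start.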
FBPA Giardia inh – Giardia lamblia aldolase inhibition; A8B2U2; purified Giardia FBPA; Potency, µM (series often up to 59.6 µM), for the others: at the highest dose activity, negative = inhibition, most hits filed as inhibitors; 290,000 compounds, 0.71% hits; note: potency is the fitted concentration of half-maximal effect; nearly all actives have a fitted effect of over 55% in size
Target sequence (A8B2U2 whole entry, looked up): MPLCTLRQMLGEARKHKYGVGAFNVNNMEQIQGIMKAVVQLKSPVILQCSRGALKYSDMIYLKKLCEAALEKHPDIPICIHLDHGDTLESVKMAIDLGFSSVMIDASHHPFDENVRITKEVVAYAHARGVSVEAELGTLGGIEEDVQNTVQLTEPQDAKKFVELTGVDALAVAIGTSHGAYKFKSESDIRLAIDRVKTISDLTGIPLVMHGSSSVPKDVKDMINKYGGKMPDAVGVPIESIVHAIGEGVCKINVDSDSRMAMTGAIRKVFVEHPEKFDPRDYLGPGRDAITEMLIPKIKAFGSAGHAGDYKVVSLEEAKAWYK
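Giardia FBPA (40 nM reagent) was preincubated 10 min at RT with compound (up to 57.5 uM final), then substrate plus GAPDH/TPI/NAD/arsenate coupling system with diaphorase/resazurin was added; resorufin fluorescence (525/598 nm) was read after 20 min.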
Pf growth 48h – inhibits P. falciparum growth in the first generation, 48 h; P. falciparum luciferase growth in erythrocytes, 48 h; 310,000 compounds, 5.9% hits; Potency, µM (doses to about 28.7 µM), without a hit: at the top dose activity change, negative = inhibition, actives largely listed as inhibitors; note: potency is the fitted concentration of half-maximal effect
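Luciferase-expressing P. falciparum in infected erythrocytes (2% hematocrit, 0.1% parasitemia final) in RPMI 1640/0.5% Albumax were exposed to compound for 48 hours at 37 C, 5% CO2; growth read as luminescence.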
Pf growth 96h – inhibits malaria parasite growth, 96 h. P. falciparum luciferase reporter growth, 96 h. Potency, µM (top dose mostly 28.7 µM), for inactives: at the top dose activity change, negative = inhibition, actives largely listed as inhibitors. 320,000 compounds, 6.9% hits. AID 504834; note: potency is the fitted concentration of half-maximal effect
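Two parasite generations (96 h, 37 C, 5% CO2) of compound exposure in infected erythrocytes (0.05% parasitemia, 2% hematocrit). Luciferase-reporter P. falciparum; decreased luminescence indicates inhibited growth, aimed at apicoplast-acting delayed death.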
* hit, by the source's call; ? = inconclusive; . = not tested or not shown; [ ] = another dose, or the depositor's remark. An excerpt weighted towards active compounds, which were near 14% of everything screened. Unless noted, calls come from the whole dose curve; as a rule, active = well fitted curve in the direction sought with a large enough effect; inconclusive = small, poorly fitted or top-dose-only effect, or another doubt; inactive = no such curve, though single readings can be large; an effect the other way counts as inactive or inconclusive. % is set by controls: 0 for no effect and ±100 for the full control effect.

SMILES	HCMV inh	Sm TGR inh	FBPA Giardia inh	Pf growth 48h	Pf growth 96h
CN(C)c1nc2c(N)ncnc2n1[C@H]1O[C@@H](CO)[C@H](O)[C@@H]1O	-69.7*	-5.1%	4.9%	1.1%	32.8%
COc1ccc(/C=N/Nc2nnc(C)n2N)cc1OC	-60.9*	-4.3%	22.3µM*	?	-3.7%
COc1cc(SC)ccc1C(=O)Nc1ccon1	-107.5*	3.6%	0.8%	108.8%	?
Cc1cc(C)c2cc(CN(Cc3nnnn3C3CCCCC3)CC3CCCO3)c(=O)[nH]c2c1 (centres undefined)	-24.9	-4.1%	-1.3%	13.1µM*	4.4%[5.75 µM]
O=C(NCc1cccnc1)c1cc(C2CCCCN2C(=O)CCCc2ccccc2)on1 (centres undefined)	-6.0	.	.	.	.
COC(=O)C[C@](O)(CCCC(C)(C)O)C(=O)O[C@@H]1C(OC)=C[C@]23CCCN2CCc2cc4c(cc2[C@H]13)OCO4	.	.	-5.3%	0.0095µM*	0.0067µM*
O=C(c1cc(COc2ccc3ncccc3c2)on1)N1CCCC(O)C1 (centres undefined)	-63.5*	0.2%	-5.1%	48.6%	?
COc1cccc(OCCSc2nnc3sc4ccccc4n23)c1	39.3	6.5%	15.8µM*	11.5%	6.6%
Cc1cc(C)c[n+](-c2[nH]c(=O)sc2/C=N/N=C(\[O-])c2cccnc2)c1	7.6	-2.5%	-10.7%	8.7%	3.2%
CC(C)(C)c1ccc(OCc2nc3ccccc3n2CCOc2ccccc2)cc1	51.6	7.7%	.	.	.
CC1CN(C(=O)CCNS(=O)(=O)c2ccc(Br)cc2)CC(C)O1 (centres undefined)	-14.7	8.0%	.	31.6%	19.0%
Cc1ccc(C(=O)Nc2nc(-c3ccco3)c(-c3ccco3)s2)o1	13.2	4.47µM*	.	?	10.3%
COc1ccccc1C1CCN(Cc2ccc3ccccc3c2)CC1	-67.4*	-34.1%	-4.4%	.	?
Cc1ccc(C2=NN(S(=O)(=O)c3ccccc3)C(c3ccco3)C2)cc1 (centres undefined)	?	0.0%	.	9.28µM*	11.7µM*
O=c1[nH]c(-c2ccccn2)nc2ccccc12	-106.4*	5.6%	20.6%	-54.0%	?
CC(C)(O)c1[nH]c2cc(F)ccc2c1C(C)(C)O	-26.3	-12.1%	-1.1%	-56.2%	?
Cc1cccc(C(=O)NNC(=O)/C=C/C(=O)O)c1	113.4	?	2.1%	8.7%	17.0%
CC1CCN(c2cc(N3CCN(C(=O)c4ccc(F)c(F)c4)CC3)c([N+](=O)[O-])cc2F)CC1	?	4.4%	-3.5%	-5.1%	12.9%
COC(=O)c1c(NC(=O)C2CC2)sc2c1CCN(C(C)=O)C2	87.0	-3.8%	-3.4%	-10.0%	-8.7%
Cc1ccc(NC(=S)NCCc2ccc(S(N)(=O)=O)cc2)cc1C	-39.2	?	1.3%	-3.3%	-14.6%
Brc1ccc(N=Nc2ccc3ccccc3n2)cc1	?	11.0%	3.1%	0.329µM*	?
COc1ccc(C)cc1Nc1nc2c(S(=O)(=O)c3cccc(Cl)c3)nnn2c2ccsc12	-13.8	-8.9%	.	.	.
CC(=O)[C@@]1(O)CC[C@H]2[C@@H]3CCC4=CC(=O)CC[C@]4(C)[C@H]3CC[C@@]21C	28.3	-8.8%	-5.0%	?	?
CCOC(=O)c1[nH]c2c(c1C)C(=O)CC(c1ccc(OC)c(OC)c1)C2 (centres undefined)	-5.8	-3.4%	1.4%	?	41.8%
CCOC(=O)c1c(/N=C/N(C)C)sc(/C=N/Nc2ccccc2)c1-c1ccccc1Cl	-16.7	-10.4%	-4.4%	6.57µM*	?
SMILES	HCMV inh	Sm TGR inh	FBPA Giardia inh	Pf growth 48h	Pf growth 96h
CC1=C(C(=O)OC(C)C)C(c2ccc(Cl)cc2)n2c(sc(=Cc3ccc(OCC(=O)O)cc3)c2=O)=N1 (centres undefined)	15.5	.	.	.	.
CCn1c(=N)n(CC(=O)C(C)(C)C)c2ccccc21	11.0	-3.5%	0.6%	.	9.28µM*
COc1cc(SC)ccc1C(=O)NCCOc1ccc(Cl)cc1	?	-4.3%	0.2%	?	0.4%
Cc1ccccc1C(=O)NNC(=O)/C=C\C(=O)O	-21.5	2µM*	-17.9%	33.5%	0.0%
CC1CCCCN1S(=O)(=O)c1ccc(C(=O)Nc2nnc(C3CC3)o2)cc1 (centres undefined)	-21.9	0.0%	?	?	11.7µM*
COc1cc(Cl)nn(-c2ccccc2)c1=O	-38.7	0.4%	9.5%	11.5%	-21.0%
COc1cccc(OCc2cc(C(=O)N3CCN(C4CCCC4)CC3)no2)c1	-6.6	?	.	16.2%	?
C/C(CC(=O)N1CCN(C=O)CC1)=N\NC(=O)c1ccc(Cl)cc1	-4.4	0.0%	-10.9%	40.0%	?
COc1cc(SC)ccc1C(=O)NCCOc1c(C)cc(C)cc1C	15.3	-25.9%	-2.8%	13.1µM*	4.65µM*
CNC(=S)NNC(=O)c1ccccc1Br	15.0	-1.2%	-20.9%	-16.1%	9.28µM*
CC(NC(=O)COC(=O)c1ccc(Br)o1)c1ccccc1 (centres undefined)	-17.9	-17.4%	.	6.6%	36.7%
Nc1ncnc2c1nc(Cl)n2C1OC(CO)C(O)C1O (centres undefined)	.	.	-3.2%	.	.
O=C(C[n+]1cccc(O)c1)NCc1ccc(Cl)cc1	8.8	0.5%	4.7%	0.0%	-4.7%
Nc1c2c(nc3sc4c(c13)CCCC4)CCCCC2	56.5	-14.0%	1.4%	82.6%	0.828µM*
Cn1c(O)c(C(=NCCc2c[nH]c3ccccc23)c2ccccc2)c(=O)n(C)c1=O	10.0	.	-0.7%	9.28µM*	?
COc1ccc(CN2CCNC(=O)C2CC(=O)N(C)CCC2CCOCC2)cc1OC (centres undefined)	26.5	?	.	7.9%	?
COc1ccc2[nH]cc(C(=O)NCCc3ccccc3)c(=O)c2c1	3.7	-3.3%	2.6%	4.2%	-7.2%
CCOc1ccc(S(=O)(=O)NCCC(=O)NCC(c2ccc(OC)cc2)N2CCCCC2)cc1 (centres undefined)	2.3	-2.5%	.	?	?
CCCN(C(=O)CSc1nc2cc(S(=O)(=O)N(CC)CC)ccc2o1)C1CCS(=O)(=O)C1 (centres undefined)	-20.8	-10.4%	.	?	5.22µM*
COc1ccc(CN2CCN(C(=O)c3ccccc3C(=O)c3ccccc3)CC2)cc1F	-20.9	.	.	.	.
c1ccc(OCCSc2nnc3sc4ccccc4n23)cc1	?	10.6%	17.7µM*	182.8%	19.6%
CCCn1c(N2CCN(CC(=O)c3c[nH]c4ccccc34)CC2)nc2c1c(=O)[nH]c(=O)n2C	57.9	-25.9%	-9.2%	9.28µM*	0.738µM*
NS(=O)(=O)c1ccc(CCNC(=S)Nc2ccccc2)cc1	-7.2	?	-6.2%	?	?
CC(CCC(=O)O)C1CCC2C3CC(O)[C@@H]4CC(O)CC[C@]4(C)C3CC[C@@]12C (some centres undefined)	.	.	16.2%	.	.
Cc1ccc(-c2nnn(CC(=O)N(CC3CCCO3)C(C(=O)NC(C)(C)C)c3ccc(F)cc3)n2)o1 (centres undefined)	2.2	-4.3%	4.3%	10.4µM*	11.7µM*
Nc1ncnc2c1ncn2[C@@H]1O[C@@H](CO)[C@H](O)[C@H]1O	.	.	-1.5%[21.7 µM]	.	.
CC(C)(C)n1nnnc1CN1CCN(C(c2ccccc2)c2ccccc2)CC1	-7.3	7.7%	-8.0%	5.22µM*	-13.3%
CC1=C(C(=O)Nc2ccccc2C)C(c2ccc(C)o2)n2c(s/c(=C/c3ccccc3)c2=O)=N1 (centres undefined)	2.0	-15.5%	5.1%	2.94µM*	.
Cc1ccc2nc(NC(=O)CSc3nccn3Cc3ccc(Cl)cc3)sc2c1	-10.7	0.8%	.	.	.
